This is a sample that favours compounds with a hit; in the whole collection about 11% have one here.
PNC assembly inh = blocks assembly of the perinucleolar compartment | PC3M PTB-GFP, PNC prevalence imaging, 16 h; active compounds read low | activity change (PNC), negative = inhibition, % at 10 µM | 3.1% of 140,000 active | AID 2417;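 active = readout at or below -70, meaning at least 70% loss of cells showing the perinucleolar compartment, a nuclear body marking cancer cells; inconclusive = readout between -30 and a set limit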;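 also: plate controls were DMSO wells for no effect and camptothecin positive control wells for full effect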
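Read-out is percentage of cells bearing a perinucleolar compartment, from automated 20x imaging of fixed, Hoechst-stained PC3M PTB-GFP cells. Cells were seeded 4 h, then exposed 16 h to compound (23 nl of library stock) in duplicate plates.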
12-hLO inh = blocks human 12-lipoxygenase activity. purified 12-hLO, xylenol orange hydroperoxide absorbance. 0.12% of 150,000 active. Potency, µM (top dose mostly 57.1 µM), for inactives: at the highest dose activity change, negative = inhibition, hits mostly inhibitors. AID 1452; also: potency is read from the fitted curve at half-maximal effect; nearly all actives have a fitted effect of over 55% in size
Target sequence (P18054 whole entry, looked up): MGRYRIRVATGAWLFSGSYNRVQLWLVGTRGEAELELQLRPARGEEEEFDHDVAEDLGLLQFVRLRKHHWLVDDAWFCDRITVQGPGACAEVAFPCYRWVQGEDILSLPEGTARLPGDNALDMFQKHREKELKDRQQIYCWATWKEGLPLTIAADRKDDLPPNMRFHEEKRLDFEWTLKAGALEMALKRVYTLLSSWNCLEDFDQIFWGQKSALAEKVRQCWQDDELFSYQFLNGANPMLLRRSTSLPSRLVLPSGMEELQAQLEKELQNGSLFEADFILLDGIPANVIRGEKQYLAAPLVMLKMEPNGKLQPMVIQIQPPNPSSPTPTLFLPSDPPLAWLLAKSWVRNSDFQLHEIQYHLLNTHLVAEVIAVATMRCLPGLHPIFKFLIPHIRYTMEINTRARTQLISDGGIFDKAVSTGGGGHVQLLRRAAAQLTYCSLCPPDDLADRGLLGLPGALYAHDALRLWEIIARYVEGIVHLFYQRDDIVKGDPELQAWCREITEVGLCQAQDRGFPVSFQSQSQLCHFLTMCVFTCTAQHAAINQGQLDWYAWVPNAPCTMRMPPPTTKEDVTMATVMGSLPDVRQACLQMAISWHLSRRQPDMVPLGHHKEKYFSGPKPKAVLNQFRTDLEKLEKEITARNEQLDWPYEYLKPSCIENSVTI
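Xylenol orange chromogenic assay: hydroperoxide from 12hLO oxidises Fe(II), giving red-shifted Fe(III)-XO absorbance. Conditions: 150 nM enzyme, 40 uM arachidonic acid, 25 mM Hepes pH 7.0, 0.01% Triton X-100, 30 min, room temperature.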
IMPase Li cell = membrane-permeable IMPase blocker, potentiated with lithium; CHO-M1 cells, IP1 TR-FRET (IP-One), carbachol + lithium; Potency, µM (highest dose often 59.4 µM), inactives show top-dose activity, negative = IMPase inhibition, actives largely listed as inhibitors; 0.35% of 210,000 active;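 also: IP1 builds up when IMPase is blocked and the TR-FRET signal falls; potency is read from the fitted curve at half-maximal effect; plate controls were basal vehicle for no effect and high inhibitor control for full effect; nearly all actives have a fitted effect of over 50% in size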
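Concentration–response in CHO-M1 cells, lithium-potentiated; 30 min at 37C. IP1 detected by competitive TR-FRET after 10 min lysis at RT. Hill-fitted AC50.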
IMPase inh = membrane-permeable compound that blocks inositol monophosphatase; P97697; CHO-M1 cells, IP1 accumulation, HTRF TR-FRET ratio; inhibition (IP1 accumulation), % at 46.1 µM; 120,000 tested, under 10 active; active = well fitted curve in the direction sought with a large enough effect in the signal ratio, not every such curve was filed as active; inconclusive = small, poorly fitted or top-dose-only effect, or a change in a side signal; inactive = no such curve, though single readings can be large or run the other way; the % refers to the signal ratio;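 also: cells stimulated with carbachol in lithium chloride buffer; plate controls were DMSO basal wells for no effect and reference inhibitor wells for full effect; higher means more IMPase inhibition seen as more IP1 and lower FRET ratio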
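CHO-M1, 2000 cells/well, cultured 16–30 h; cpd up to 46 uM; carbachol (50 uM solution, stimulation buffer w/ 50 mM LiCl, pH 7.4), 30 min 37C; IP-One TR-FRET, 10 min RT; Ex 320/Em 665, 620; Hill-fit AC50.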
ALDH1A1 block = ALDH1A1 (human) enzyme inhibition. P00352. 7.3% of 220,000 active. Purified ALDH1A1, NADH fluorescence, propionaldehyde substrate. AID 1030. Potency, µM (series often up to 75.3 µM), inactives show at the highest dose activity, negative = inhibition, most hits filed as inhibitors; active = well fitted inhibition curve with a large enough effect, not every such curve was filed as active; inconclusive = small, poorly fitted or top-dose-only effect, or another doubt; inactive = no such curve, though single readings can be large or run the other way;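 also: potency is read from the fitted curve at half-maximal effect; plate controls were no enzyme wells and a reference inhibitor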
HPGD block = inhibitors of human 15-hydroxyprostaglandin dehydrogenase (HPGD); P15428; purified HPGD, NADH fluorescence kinetic, PGE2 substrate; Potency, µM, without a hit: top-dose activity change, negative = inhibition, actives largely listed as inhibitors; 4.3% of 150,000 active; AID 894; active = well fitted inhibition curve with a large enough effect, not every such curve was filed as active; inconclusive = small, poorly fitted or top-dose-only effect, or another doubt; inactive = no such curve, though single readings can be large or run the other way; also: potency is read from the fitted curve at half-maximal effect
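20 nM HPGD preincubated 15 min at room temperature with compound in 50 mM Tris-HCl pH 8, 0.01% Tween 20. Started with 1 mM NAD+ and 30 uM prostaglandin E2; NADH fluorescence (360/450 nm) read 5 times over 30-s intervals, last minus first.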
* hit, by the source's call; ? = inconclusive; . = no result shown; [ ] = dose if it differs, or a comment. Unless noted, calls follow the shape of the dose curve; as a rule, active = well fitted curve in the direction sought with a large enough effect; inconclusive = small, poorly fitted or top-dose-only effect, or another doubt; inactive = no such curve, though single readings can be large; an effect the other way counts as inactive or inconclusive. Unless noted, % is scaled to controls: 0 for no effect and ±100 for the full control effect.

SMILES | PNC assembly inh | 12-hLO inh | IMPase Li cell | IMPase inh | ALDH1A1 block | HPGD block
CC[C@@H](Nc1ncnc2nc[nH]c12)C(=O)O | . | 1%[11.4 µM] | -5% | . | -17%[13.5 µM] | 1%
O=C(CCCCCNC(=S)Nc1ccc(Cl)cc1)C[N+](=O)[O-] | . | . | -4% | . | 10µM* | .
Cc1ccc(C)c(OCCOCCn2c(-c3ccc(Br)cc3)nc3ccccc3c2=O)c1C | . | . | . | -6 | . | .
O=C(O)C(=O)/C(=C\c1ccc([N+](=O)[O-])cc1)c1ccc2ccccc2n1 | . | . | -2% | . | 11µM* | .
COc1ccc(OC)c(NC(=O)Nc2ccccc2C)c1 | 9 | -1% | 23%[38.3 µM] | -6 | 4% | -1%
Cc1cc(SCC(=O)N/N=C/c2ccc(O)c(O)c2)c(C)cc1Br | 31 | ? | 14%[38.3 µM] | 3 | 5% | 2.8µM*
CN(C)c1ncnc2ccc(-c3cccc(NS(C)(=O)=O)c3)cc12 | . | . | -1% | . | 27% | .
CCN(CC)S(=O)(=O)c1ccc2c(c1)nc(SC(C)C(N)=O)n2-c1ccc(OC)cc1 (centres undefined) | ? | -5% | 45%[38.3 µM] | 3 | 16µM* | -26%
N#C/C(=C\c1ccccc1)C(=O)Nc1sc2c(c1C(N)=O)CCC2 | . | . | . | -3 | . | .
O=S(=O)(Cc1cc(Oc2ccccc2)nc(-c2ccccc2)n1)c1ccccc1 | -102* | -8% | 16%[38.3 µM] | 9 | 4% | -15%
CCCN(C(=O)CCl)C1=CCCCC1 | . | . | 11% | . | 0.71µM* | .
CCN(CC)C(=O)c1sc(NC(=O)c2cc(-c3ccc(C)s3)nc3ccccc23)c(C(=O)OC)c1C | ? | -6% | -11%[38.3 µM] | -7 | ? | ?
O=C1CC(=O)N(CCc2ccccc2)C(=O)N1CCc1ccccc1 | ? | -14% | 19%[38.3 µM] | -3 | -12% | -14%
O=C(N/N=C/c1cc([N+](=O)[O-])ccc1O)NC12CC3CC(CC(C3)C1)C2 | 5 | 1% | 7% | . | 6% | -5%
COC(=O)Nc1ccc(S(=O)(=O)N2CCCCCC2)cc1 | 99 | -2% | 1% | -2 | 2% | -19%
CCCCC(=O)Nc1ccc2c3c(cccc13)C(=O)N2CC | 23 | -3% | 12%[38.3 µM] | 13 | 7.1µM* | -15%
CCOC(=O)C1=C(C)Nc2ccccc2N=C1NC(=O)/C=C/c1ccc(OC)cc1OC | . | . | 10% | . | 20µM* | .
C/C(=N\NC(=O)C(c1ccccc1)c1ccccc1)c1ccccn1 | -81* | 6% | 0% | . | -3% | -2%
COc1ccc(/C=C(\C#N)C(N)=O)c(OC)c1 | . | 0%[11.4 µM] | -3% | . | -3%[13.5 µM] | -16%
O=C1c2cccnc2C(Nc2ccc(Br)cc2)N1Cc1cccs1 (centres undefined) | . | . | 2% | . | 6.3µM* | .
COC(=O)c1ccc(C(NC(=O)OCc2ccccc2)/C(=C/[C@@H](C)C(=O)NCc2ccc(OC)c(O)c2)c2cccnc2)cc1 (some centres undefined) | . | -3% | -5% | . | -5% | -17%
CN1CCCC2(CCN(S(=O)(=O)c3ccccc3)CC2)C1 | . | 3% | 21% | . | 7% | -11%
CCC(=O)Nc1nc(=S)ss1 | ? | 3% | 32%[38.3 µM] | 8 | 2µM* | 10µM*
COc1cccc(NC=C2C(=O)OC(C)(C)OC2=O)c1 | -17 | 3% | 8%[38.3 µM] | -1 | 10µM* | -8%
CCN(CC)CCCN1C=C2C(=O)C(C)(OC(=O)c3cccs3)C(=O)C=C2C=C1CCCC(=O)OC (centres undefined) | . | 0%[11.4 µM] | -1% | . | 15%[13.5 µM] | -1%
COc1ccc(N=C2C(=Nc3ccc(OC)cc3)N(c3ccccc3)C(=S)N2C(=O)c2ccc(Cl)cc2)cc1 | -100* | 3% | -1% | -8 | ? | -14%
S=C1N[C@H](c2ccccc2)N[C@H](c2ccccc2)S1 | . | -4%[11.4 µM] | 0% | . | 3.2µM* | ?
NCC1OC(O[C@@H]2[C@H](O)[C@@H](OC3C(O)C(N)CC(N)C3OC3OC(CO)C(O)C(O)C3N)O[C@@H]2CO)C(N)C(O)C1O (some centres undefined) | . | . | -8% | . | 4% | -9%
CCOc1cc(C(=O)NCCN2C(=O)S/C(=C\c3cccnc3)C2=O)cc(OCC)c1OCC | 8 | 4% | -1% | . | 12% | -8%
Nc1c(C(=O)N2CCCCC2)sc(=S)n1-c1ccccc1 | ? | -6% | 23%[38.3 µM] | -6 | 1.4µM* | 3.2µM*

Assay outcomes (PubChem)
